From PubChem BioAssay
The source made the active and inactive calls.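 How the source made its calls, unless noted: active means visually confirmed hit in the image check and inhibition above 20%; inconclusive means visually confirmed hit but inhibition not above 20%; inactive means no visual hit in the image check.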

What was measured:
[1] = inhibitors of TNFa-induced NFkB p65 translocation, primary screen, imaging, HUVEC, MLSMR starter and 10KST1 sets (AID 438;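 active means inhibition above 20% together with a positive visual image hit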;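 further: compound added about 3h40 before a 20 min TNFalpha stimulation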;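 on inhibition: signal is the nuclear over cytoplasmic p65 intensity ratio per well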); conditions: HUVEC TNFa-induced p65 nuclear translocation; cell count: measured here: nuclei count (cytotoxicity indicator), at 2.08 µM; inhibition: at 2 µM, stronger effect = higher value, 0% TNFa-plus-vehicle, 100% no-TNFa wells
[2] = reduction of polyQ htt aggregates in cells – imaging, exon1htt(103Q)mCFP cells, high-content imaging, primary screen (AID 483;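 active means visual image review flags a hit and inhibition of aggregation exceeds 20%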;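 further: compound exposure lasted 3 days before fixation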;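 on nuclei count: percent of the per-plate median nuclei count of sample wells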); conditions: exon1htt(103Q)mCFP cell line, aggregate imaging, at 2 µM; inhibition of aggregation: stronger effect = higher value; nuclei count: measured here: cell count, toxicity
[3] = endothelial E-selectin expression blockers – imaging, HUVEC, immunofluorescence, MLSMR starter and 10KST1 sets, primary screen (AID 487); conditions: HUVEC TNFalpha-induced E-selectin immunofluorescence imaging, at 2 µM; inhibition: stronger effect = higher value; nuclei count: measured here: cell number, toxicity;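 on inhibition: signal is fraction of cell area covered by stained E-selectin grains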;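 on nuclei count: 100% = median nuclei count of all wells on the same plate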
[4] = molecular target: Voltage-gated potassium channel subunit beta-2 (Rattus norvegicus) (UniProt P62483); assay: inhibitors of rat Kvbeta2 reductase activity – biochemical, NADPH fluorescence, primary screen (AID 622;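 active means fluorescence slope higher than the sample average by over 3 SD, cut at about -0.22 in these data, passing the limit was not always enough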;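 further: slope of raw intensity against log time taken from 70 to 1610 s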); conditions: recombinant KvBeta, 4-cyanobenzaldehyde reduction, at 10 µM, stronger effect = higher value
Chain of Voltage-gated potassium channel subunit beta-2 (Rattus norvegicus) (P62483 whole entry, looked up): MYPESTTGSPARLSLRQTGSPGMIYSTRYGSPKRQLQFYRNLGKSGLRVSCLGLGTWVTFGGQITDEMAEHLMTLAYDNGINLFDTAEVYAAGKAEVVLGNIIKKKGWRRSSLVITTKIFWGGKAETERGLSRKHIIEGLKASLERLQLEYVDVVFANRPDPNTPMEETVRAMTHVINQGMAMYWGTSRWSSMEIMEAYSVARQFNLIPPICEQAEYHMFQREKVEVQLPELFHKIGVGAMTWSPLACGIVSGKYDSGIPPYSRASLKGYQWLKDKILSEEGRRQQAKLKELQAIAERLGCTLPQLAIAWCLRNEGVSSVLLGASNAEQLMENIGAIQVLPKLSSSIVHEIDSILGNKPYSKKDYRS

[5] = molecular target: Voltage-gated potassium channel subunit beta-2 (Rattus norvegicus) (UniProt P62483); assay: enhancers of rat Kvbeta2 NADPH turnover – biochemical, NADPH fluorescence, primary screen (AID 623;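 active means NADPH fluorescence slope more negative than the mean of all samples by about 3 SD, 99.7% confidence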;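 further: fluorescence intensity change per second fitted from 20 to 320 s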); conditions: Recombinant KvBeta, NADPH fluorescence decrease slope, 10 min; at 10 µM; stronger effect = lower value
[6] = molecular target: Alpha-2C adrenergic receptor (Homo sapiens) (UniProt P18825); assay: compounds altering alpha2C-coupled GIRK flux – cell-based, HEK293 alpha2C/GIRK1/2, thallium flux, primary screen (AID 624;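 active means fluorescence slope after compound addition differing from the mean of all screened samples at 99.7% confidence, in either direction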;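 further: slope of fluorescence ratio to pre-addition baseline per second over 15 to 24 s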); conditions: thallium flux BTC fluorescence, at 10 µM, actives lie on both sides
Chain of Alpha-2C adrenergic receptor (Homo sapiens) (P18825 whole entry, looked up): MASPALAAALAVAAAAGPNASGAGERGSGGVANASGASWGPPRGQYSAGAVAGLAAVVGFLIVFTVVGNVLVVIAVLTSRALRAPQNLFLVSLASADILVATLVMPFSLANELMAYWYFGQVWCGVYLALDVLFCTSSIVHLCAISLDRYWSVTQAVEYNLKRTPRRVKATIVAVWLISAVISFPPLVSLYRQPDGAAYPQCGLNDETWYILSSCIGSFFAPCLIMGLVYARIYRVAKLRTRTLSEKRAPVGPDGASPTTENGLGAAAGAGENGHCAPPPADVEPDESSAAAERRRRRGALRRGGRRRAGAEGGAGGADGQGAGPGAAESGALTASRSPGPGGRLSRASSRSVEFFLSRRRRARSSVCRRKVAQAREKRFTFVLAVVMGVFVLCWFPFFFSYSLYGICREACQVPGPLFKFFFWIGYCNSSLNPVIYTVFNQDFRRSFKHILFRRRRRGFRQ

[7] = blockers of RIG-like receptor reporter activation – cell-based, Sendai virus stimulus, luciferase, 10K MLSCN set, TLR/RLR signaling modifier project, primary screen (AID 602276;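 active means inhibition at or above 50% at 10 µM; inactive means inhibition below 50%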;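 further: firefly luciferase from ISG56 promoter only with Renilla not read in this screen; 0% = Sendai virus plus DMSO and 100% = medium plus DMSO without virus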); conditions: HEK293 RL24 IRF3 luciferase reporter, at 10 µM, stronger effect = higher value
[8] = TLR3 IRF3 reporter activation blockers – cell-based, poly I:C stimulus, luciferase, 10K MLSCN set, primary screen (AID 602277;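 active means inhibition of the reporter signal at or above 50%; inactive means inhibition below 50%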); conditions: HEK293-TLR3 RL24 IRF3 luciferase reporter, at 10 µM, stronger effect = higher value

| SMILES | cell count [1] | inhibition [1] | inhibition of aggregation [2] | nuclei count [2] [%] | inhibition [3] | nuclei count [3] [%] | fluorescence slope [4] | NADPH fluorescence slope [5] | slope [6] | inhibition [7] | inhibition [8] |
| --- | --- | --- | --- | --- | --- | --- | --- | --- | --- | --- | --- |
| Cc1ccc(C2=N/C(=C/N3CCOCC3)C(=O)O2)cc1 | 302 | 3.3% (inactive) | 14% (inactive) | 96.4 | 8.3% (inactive) | 98.9 | -0.512 (inactive) | -2.4e-05 (inactive) | 0.00711 (inactive) | -49.1% (inactive) | -197% (inactive) |
| COC(=O)C1(C(F)(F)F)N=C2Sc3ccccc3N2C(N2CCOCC2)=N1 (stereo not drawn) | 760 | -8.1% (inactive) | 8.1% (inactive) | 76.2 | -62.6% (inactive) | 107 | -0.54 (inactive) | -4.9e-05 (inactive) | 0.00667 (inactive) | 11.6% (inactive) | 26.4% (inactive) |
| Cc1cc(=O)oc2c1c(C)nn2-c1ccc(C(=O)OC(C)C)cc1 | 741 | -2.9% (inactive) | -39.6% (inactive) | 106 | -67.2% (inactive) | 106 | -0.529 (inactive) | -1.2e-05 (inactive) | 0.00612 (inactive) | 8% (inactive) | 26.1% (inactive) |
| COCC(=O)N(Cc1cc2cc(OC)ccc2[nH]c1=O)c1ccccc1 | 412 | 4.3% (inactive) | 1.5% (inactive) | 106 | -47.1% (inactive) | 113 | -0.453 (inactive) | -5.4e-05 (inactive) | 0.00281 (inactive) | 5.46% (inactive) | 19% (inactive) |
| CN(Cc1ccccc1)c1nc2c(c(=O)[nH]c(=O)n2C)n1Cc1ccccc1Cl | 364 | -1% (inactive) | -1.2% (inactive) | 108 | -18.5% (inactive) | 102 | -0.6 (inactive) | -2.7e-05 (inactive) | 0.00484 (inactive) | 16% (inactive) | 23.3% (inactive) |
| CCCn1c(-c2ccc(F)cc2)cnc1SCC(=O)O | 431 | 9.9% (inactive) | -4.3% (inactive) | 106 | -63.4% (inactive) | 106 | -0.622 (inactive) | -3.6e-05 (inactive) | 0.00449 (inactive) | 16.2% (inactive) | 19.8% (inactive) |
| CS(=O)(=O)N1CCN(c2ccccc2NC(=O)c2ccc(-c3ccc(Cl)cc3Cl)o2)CC1 | 194 | -3.5% (inactive) | 32.9% (active) | 72.7 | 24.8% (inactive) | 54.7 | -0.357 (inactive) | 2.6e-05 (inactive) | 0.00896 (inactive) | 12% (inactive) | 23.2% (inactive) |
| CCOc1ccccc1-n1c(SCC(=O)NC(C)CC)nnc1-c1ccoc1C (stereo not drawn) | 608 | -2.4% (inactive) | -1.9% (inactive) | 105 | -47.9% (inactive) | 121 | -0.439 (inactive) | -3.6e-05 (inactive) | 0.00423 (inactive) | 18.6% (inactive) | 17.4% (inactive) |
| CCc1cc(C(=O)OC)c(NC(=O)CCC(=O)O)s1 | 719 | -5.2% (inactive) | 3.9% (inactive) | 117 | -24% (inactive) | 106 | -0.392 (inactive) | 3.6e-05 (inactive) | 0.0103 (inactive) | -0.441% (inactive) | 97.6% (active) |
| O=C(NCc1ccc2c(c1)OCO2)c1cccc2c1C(=O)N(C1CCCCC1)C2 | 570 | -5% (inactive) | -12.5% (inactive) | 108 | 3.2% (inactive) | 115 | -0.615 (inactive) | -1.7e-05 (inactive) | 0.00632 (inactive) | 8.65% (inactive) | 15.3% (inactive) |
| COc1ccc(S(=O)(=O)Cc2ccc(C(=O)NCCc3ccc(S(N)(=O)=O)cc3)o2)cc1 | 686 | 0.6% (inactive) | 41.2% (active) | 71.5 | -51.1% (inactive) | 114 | -0.561 (inactive) | -2.1e-05 (inactive) | 0.00625 (inactive) | 9.1% (inactive) | 28.2% (inactive) |
| COc1cccc(OC)c1OCCNCCO | 632 | -3.4% (inactive) | 7.9% (inactive) | 118 | 8.1% (inactive) | 90.6 | -0.436 (inactive) | 3.2e-05 (inactive) | 0.00544 (inactive) | 13.1% (inactive) | 20.6% (inactive) |
| CCOC(=O)c1ccccc1NC(=O)c1cc2sccc2n1C | 740 | -42.9% (inactive) | 5.5% (inactive) | 107 | -20.5% (inactive) | 101 | -0.483 (inactive) | 1.4e-05 (inactive) | 0.00572 (inactive) | -3.63% (inactive) | -15.2% (inactive) |
| COc1ccc(CNC(=O)c2cc3c(=O)n4ccccc4nc3n(Cc3ccco3)c2=N)cc1 | 666 | -7.8% (inactive) | -28.6% (inactive) | 127 | -30.5% (inactive) | 113 | -0.597 (inactive) | -6e-07 (inactive) | 0.0063 (inactive) | 14.5% (inactive) | 20.4% (inactive) |
| CCOc1ccc(C2C=C(c3ccc(F)cc3)Nc3ncnn32)cc1 (stereo not drawn) | 548 | 11.5% (inactive) | -15.6% (inactive) | 74.5 | -113% (inactive) | 125 | -0.0654 (active) | -6.9e-06 (inactive) | 0.00554 (inactive) | 6.86% (inactive) | 12.6% (inactive) |
| COc1ccc(C2CC(=O)C3=C(C2)Nc2ccccc2N(C(=O)C2CC2)C3c2cccnc2)cc1OC (stereo not drawn) | 683 | -10.9% (inactive) | -43.4% (inactive) | 87.2 | 0.8% (inactive) | 98.6 | -0.367 (inactive) | 7.5e-06 (inactive) | 0.00392 (inactive) | 10.6% (inactive) | 17.6% (inactive) |
| O=C(CCNS(=O)(=O)c1cccs1)Nc1ccccc1F | 714 | -16.8% (inactive) | -2.2% (inactive) | 102 | -9.8% (inactive) | 109 | -0.3 (inactive) | -6.3e-05 (inactive) | 0.00565 (inactive) | 6.58% (inactive) | 7.01% (inactive) |
| COc1cc(NC(=O)CN(c2cc(C)cc(C)c2)S(=O)(=O)c2c(C)noc2C)cc(OC)c1 | 541 | 2.3% (inactive) | -25% (inactive) | 80.6 | -42.2% (inactive) | 118 | -0.619 (inactive) | 2.8e-05 (inactive) | 0.00758 (inactive) | 18.7% (inactive) | 19.5% (inactive) |
| O=C(NCc1cccs1)C1CC(=O)N(C2CCCC2)C1 (stereo not drawn) | 376 | -14.4% (inactive) | -18.1% (inactive) | 97.2 | -121% (inactive) | 172 | -0.56 (inactive) | 4.8e-05 (inactive) | 0.00628 (inactive) | -9.61% (inactive) | -21.8% (inactive) |
| COc1ccc(C(C)N2CC34C=CC(O3)C(C(=O)OCC(C)C)C4C2=O)cc1 (stereo not drawn) | 589 | 9.1% (inactive) | 3.8% (inactive) | 75.7 | 8.2% (inactive) | 93.5 | -0.541 (inactive) | -4.3e-05 (inactive) | 0.00626 (inactive) | 13.5% (inactive) | 23.7% (inactive) |
| COC(=O)c1ccccc1NC(=O)COc1ccc(S(=O)(=O)N2CCCC2)cc1C | 618 | 7% (inactive) | 10.3% (inactive) | 88.3 | 44.3% (inactive) | 98.4 | -0.405 (inactive) | 4.1e-06 (inactive) | 0.00334 (inactive) | 16.3% (inactive) | 6.91% (inactive) |
| O=C1CCCN1Cc1ncnn1-c1ccccc1 | 453 | -1.8% (inactive) | 10.2% (inactive) | 114 | -85.8% (inactive) | 131 | -0.349 (inactive) | -6.8e-05 (inactive) | 0.00512 (inactive) | 7.63% (inactive) | 3.72% (inactive) |
| CCN1CCN(CCCNC(=O)C2c3ccccc3C(=O)N(C)C2c2ccc(OC)cc2)CC1 (stereo not drawn) | 567 | 15.4% (inactive) | -1.2% (inactive) | 82.8 | 31.9% (inactive) | 93.8 | -0.504 (inactive) | -1.6e-06 (inactive) | 0.00453 (inactive) | 2.59% (inactive) | 14% (inactive) |
| Cc1ccc(-c2noc(CN3C(C)CCCC3C)n2)cc1 (stereo not drawn) | 483 | 2.1% (inactive) | -5.2% (inactive) | 75.4 | -26.4% (inactive) | 101 | -0.531 (inactive) | -1.6e-05 (inactive) | 0.00754 (inactive) | 2.73% (inactive) | 0.396% (inactive) |
| C=COCCNC(=O)Nc1ccc(Cl)c(Cl)c1 | 387 | -7% (inactive) | 4.5% (inactive) | 101 | -170% (inactive) | 119 | -0.348 (inactive) | -4.7e-05 (inactive) | 0.00498 (inactive) | -35.4% (inactive) | -41.6% (inactive) |
| COCCn1c(SCC(=O)N2CCc3ccccc32)nc2c(c1=O)SC(C)C2 (stereo not drawn) | 499 | -4.4% (inactive) | 13% (inactive) | 87.2 | -0.4% (inactive) | 109 | -0.45 (inactive) | -1.4e-05 (inactive) | 0.00569 (inactive) | 1.65% (inactive) | 22.3% (inactive) |
| Cc1cc(C(=O)NCc2cccnc2)n(-c2ccccc2)n1 | 613 | -0.9% (inactive) | -20.8% (inactive) | 103 | -82.8% (inactive) | 127 | -0.546 (inactive) | -1.4e-05 (inactive) | 0.00657 (inactive) | -0.216% (inactive) | 8.35% (inactive) |
| CCOC(=O)c1oc2cccc(OC(C)=O)c2c1C | 306 | 8.1% (inactive) | 11.2% (inactive) | 97.4 | 24.5% (inactive) | 85.9 | -0.607 (inactive) | -4.6e-05 (inactive) | 0.00384 (inactive) | -33.6% (inactive) | -89.8% (inactive) |
